Laboratory results as given in the supplement of paper PMC9446081.
± gives the standard deviation of the averaged measurements.

Experiments:
Assay in all cases: relative enzymatic activity vs untreated control (fraction); higher = less inhibition
Details in all cases: 100 µM; incubation time: 2 h at 37 C
[1] = test system: DNA gyrase
Protocol: (§1)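 In vitro enzymatic inhibition assays (ProFoldin kits) for 12 purified essential E. coli enzymes or complexes, each treated with 218 active antibacterial compounds at 100 µM for 2 h at 37°C. Read-outs were fluorescence or absorbance (phosphate detection, dye binding), converted to activity via standard curves and expressed relative to untreated DMSO controls.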

[2] = target: DNA helicase (UniProt P0ACB1)
Protocol: as §1

[3] = target: DNA ligase (UniProt B1XA82)
Protocol: as §1

[4] = target: DNA polymerase (UniProt P10443)
Protocol: as §1

[5] = target: DNA primase (UniProt P0ABS7)
Protocol: as §1

[6] = target: GlmU (UniProt A7ZTU1)
Protocol: as §1

[7] = target: Guanlyate kinase (UniProt Q0TBG1)
Protocol: as §1

[8] = target: MurA (UniProt Q3YX52)
Protocol: as §1

[9] = target: MurC (UniProt C4ZRI6)
Protocol: as §1

[10] = target: T1, MurD (UniProt P14900)
T1 sequence (whole entry): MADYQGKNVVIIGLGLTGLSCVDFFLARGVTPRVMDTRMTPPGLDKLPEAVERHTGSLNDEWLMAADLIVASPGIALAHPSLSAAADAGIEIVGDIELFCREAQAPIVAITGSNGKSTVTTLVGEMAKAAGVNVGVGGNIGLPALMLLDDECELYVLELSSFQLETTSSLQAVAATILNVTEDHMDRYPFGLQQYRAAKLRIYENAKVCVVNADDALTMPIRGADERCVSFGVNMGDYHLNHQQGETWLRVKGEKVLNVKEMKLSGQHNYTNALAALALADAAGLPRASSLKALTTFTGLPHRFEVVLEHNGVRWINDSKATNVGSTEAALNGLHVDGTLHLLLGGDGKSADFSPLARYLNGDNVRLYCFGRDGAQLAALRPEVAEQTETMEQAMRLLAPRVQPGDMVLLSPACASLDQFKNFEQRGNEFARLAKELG
Protocol: as §1

[11] = target: T2, MurF (UniProt P11880)
T2 sequence (whole entry): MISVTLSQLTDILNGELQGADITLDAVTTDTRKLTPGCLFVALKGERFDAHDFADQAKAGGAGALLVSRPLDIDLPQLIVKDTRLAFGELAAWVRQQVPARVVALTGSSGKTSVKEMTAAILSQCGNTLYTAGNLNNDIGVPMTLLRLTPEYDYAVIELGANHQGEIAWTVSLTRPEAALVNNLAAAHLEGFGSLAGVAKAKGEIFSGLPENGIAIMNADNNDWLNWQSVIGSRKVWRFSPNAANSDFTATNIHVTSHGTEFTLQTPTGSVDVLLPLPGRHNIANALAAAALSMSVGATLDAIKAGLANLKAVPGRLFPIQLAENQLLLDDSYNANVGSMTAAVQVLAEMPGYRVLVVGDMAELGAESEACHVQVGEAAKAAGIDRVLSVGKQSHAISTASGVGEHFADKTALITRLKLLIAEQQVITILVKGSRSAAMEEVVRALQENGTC
Protocol: as §1

[12] = test system: RNA polymerase
Protocol: as §1

DNA primase, sequence (P0ABS7 whole entry): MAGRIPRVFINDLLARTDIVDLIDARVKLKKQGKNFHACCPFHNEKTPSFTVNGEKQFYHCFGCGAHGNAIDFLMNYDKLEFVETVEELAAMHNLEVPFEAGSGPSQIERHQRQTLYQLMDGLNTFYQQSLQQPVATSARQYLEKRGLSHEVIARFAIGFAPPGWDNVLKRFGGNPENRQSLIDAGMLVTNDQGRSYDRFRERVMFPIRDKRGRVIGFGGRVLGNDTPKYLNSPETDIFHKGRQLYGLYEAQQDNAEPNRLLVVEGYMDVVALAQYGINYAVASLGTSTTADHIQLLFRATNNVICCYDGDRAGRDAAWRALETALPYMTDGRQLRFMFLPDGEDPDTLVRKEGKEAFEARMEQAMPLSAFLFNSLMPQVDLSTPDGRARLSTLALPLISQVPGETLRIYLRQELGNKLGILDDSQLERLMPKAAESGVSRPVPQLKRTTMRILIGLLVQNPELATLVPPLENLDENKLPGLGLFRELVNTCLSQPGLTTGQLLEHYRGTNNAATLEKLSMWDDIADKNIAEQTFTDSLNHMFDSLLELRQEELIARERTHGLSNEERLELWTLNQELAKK
MurC, sequence (C4ZRI6 whole entry, looked up): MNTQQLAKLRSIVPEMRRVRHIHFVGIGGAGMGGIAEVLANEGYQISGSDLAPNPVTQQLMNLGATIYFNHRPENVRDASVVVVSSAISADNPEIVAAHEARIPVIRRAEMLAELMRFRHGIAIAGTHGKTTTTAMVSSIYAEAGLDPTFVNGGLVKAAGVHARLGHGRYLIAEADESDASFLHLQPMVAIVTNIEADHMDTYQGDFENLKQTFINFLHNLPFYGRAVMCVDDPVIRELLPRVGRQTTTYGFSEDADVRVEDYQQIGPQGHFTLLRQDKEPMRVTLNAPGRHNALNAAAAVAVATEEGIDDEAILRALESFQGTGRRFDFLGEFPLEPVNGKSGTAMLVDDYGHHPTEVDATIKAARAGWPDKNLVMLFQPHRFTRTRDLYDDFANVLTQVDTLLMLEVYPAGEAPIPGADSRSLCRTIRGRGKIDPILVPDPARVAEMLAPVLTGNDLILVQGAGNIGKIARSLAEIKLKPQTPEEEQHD
MurA, sequence (Q3YX52 whole entry): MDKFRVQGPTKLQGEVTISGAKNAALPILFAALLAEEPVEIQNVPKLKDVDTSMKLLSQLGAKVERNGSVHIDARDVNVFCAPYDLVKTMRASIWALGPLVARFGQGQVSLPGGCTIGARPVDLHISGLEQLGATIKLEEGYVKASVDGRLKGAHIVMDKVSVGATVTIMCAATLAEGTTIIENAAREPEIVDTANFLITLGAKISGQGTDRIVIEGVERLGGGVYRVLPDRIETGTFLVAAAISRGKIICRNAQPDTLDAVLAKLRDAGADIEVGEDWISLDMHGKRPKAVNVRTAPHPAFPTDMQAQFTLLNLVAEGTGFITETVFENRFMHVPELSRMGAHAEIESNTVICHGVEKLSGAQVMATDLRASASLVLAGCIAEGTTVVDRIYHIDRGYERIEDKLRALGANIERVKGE
GlmU, sequence (A7ZTU1 whole entry, looked up): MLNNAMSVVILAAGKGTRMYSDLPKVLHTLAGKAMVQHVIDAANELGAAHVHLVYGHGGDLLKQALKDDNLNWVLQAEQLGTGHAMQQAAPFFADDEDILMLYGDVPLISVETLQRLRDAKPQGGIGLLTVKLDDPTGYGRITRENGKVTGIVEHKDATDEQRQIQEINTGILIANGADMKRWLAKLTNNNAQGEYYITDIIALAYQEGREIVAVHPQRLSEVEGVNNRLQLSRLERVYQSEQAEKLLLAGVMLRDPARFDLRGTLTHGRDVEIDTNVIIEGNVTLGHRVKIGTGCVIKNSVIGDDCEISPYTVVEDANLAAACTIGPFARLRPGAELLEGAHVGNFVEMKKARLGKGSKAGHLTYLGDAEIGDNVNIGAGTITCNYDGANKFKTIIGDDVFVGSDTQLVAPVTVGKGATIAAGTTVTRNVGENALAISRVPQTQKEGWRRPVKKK
Guanlyate kinase, sequence (Q0TBG1 whole entry): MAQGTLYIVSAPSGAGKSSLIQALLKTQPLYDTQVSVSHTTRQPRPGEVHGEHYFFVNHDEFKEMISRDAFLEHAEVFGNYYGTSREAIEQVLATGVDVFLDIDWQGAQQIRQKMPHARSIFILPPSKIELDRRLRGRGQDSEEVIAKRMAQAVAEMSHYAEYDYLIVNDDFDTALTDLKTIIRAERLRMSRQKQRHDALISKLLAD
DNA polymerase, sequence (P10443 whole entry): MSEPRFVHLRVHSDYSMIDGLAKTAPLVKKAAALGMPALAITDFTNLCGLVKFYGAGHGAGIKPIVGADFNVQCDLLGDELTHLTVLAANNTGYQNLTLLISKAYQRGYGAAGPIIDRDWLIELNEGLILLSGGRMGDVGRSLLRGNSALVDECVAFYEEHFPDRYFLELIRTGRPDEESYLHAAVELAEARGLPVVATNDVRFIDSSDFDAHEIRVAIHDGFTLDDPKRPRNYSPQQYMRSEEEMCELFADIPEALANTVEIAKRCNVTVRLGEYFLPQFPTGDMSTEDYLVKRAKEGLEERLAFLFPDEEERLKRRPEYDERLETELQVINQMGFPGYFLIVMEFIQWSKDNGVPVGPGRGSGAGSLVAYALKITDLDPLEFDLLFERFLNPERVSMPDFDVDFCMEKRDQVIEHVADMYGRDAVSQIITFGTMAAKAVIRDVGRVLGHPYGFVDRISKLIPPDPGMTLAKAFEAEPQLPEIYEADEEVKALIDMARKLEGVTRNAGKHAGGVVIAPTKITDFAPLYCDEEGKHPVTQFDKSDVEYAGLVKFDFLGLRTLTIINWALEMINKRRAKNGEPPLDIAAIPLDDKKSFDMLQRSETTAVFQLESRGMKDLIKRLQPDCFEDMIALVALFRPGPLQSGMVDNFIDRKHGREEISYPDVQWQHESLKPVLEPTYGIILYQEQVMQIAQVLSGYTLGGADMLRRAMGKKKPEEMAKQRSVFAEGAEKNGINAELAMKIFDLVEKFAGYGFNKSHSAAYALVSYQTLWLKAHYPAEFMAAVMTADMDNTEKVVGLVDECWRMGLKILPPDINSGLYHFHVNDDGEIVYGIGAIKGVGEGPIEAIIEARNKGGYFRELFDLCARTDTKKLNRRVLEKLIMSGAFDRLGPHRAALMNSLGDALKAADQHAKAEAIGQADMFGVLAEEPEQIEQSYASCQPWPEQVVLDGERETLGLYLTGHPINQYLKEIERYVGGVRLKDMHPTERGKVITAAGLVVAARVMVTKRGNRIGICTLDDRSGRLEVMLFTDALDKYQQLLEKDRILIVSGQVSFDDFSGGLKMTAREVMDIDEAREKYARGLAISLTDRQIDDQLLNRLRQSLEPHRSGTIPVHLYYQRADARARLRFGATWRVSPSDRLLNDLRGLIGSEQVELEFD
DNA helicase, sequence (P0ACB1 whole entry): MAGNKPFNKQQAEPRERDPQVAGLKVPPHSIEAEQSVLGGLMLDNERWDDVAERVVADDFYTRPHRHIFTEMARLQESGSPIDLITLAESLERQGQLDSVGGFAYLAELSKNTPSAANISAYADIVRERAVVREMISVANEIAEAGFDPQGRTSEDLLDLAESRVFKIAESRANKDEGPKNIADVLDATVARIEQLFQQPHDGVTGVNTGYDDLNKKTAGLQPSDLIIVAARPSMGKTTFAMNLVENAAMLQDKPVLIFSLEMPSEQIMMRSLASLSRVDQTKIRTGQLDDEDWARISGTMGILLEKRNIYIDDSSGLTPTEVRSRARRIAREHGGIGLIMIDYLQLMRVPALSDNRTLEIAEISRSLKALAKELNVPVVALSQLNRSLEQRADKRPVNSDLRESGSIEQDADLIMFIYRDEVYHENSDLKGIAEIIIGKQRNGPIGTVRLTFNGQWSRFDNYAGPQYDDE
DNA ligase, sequence (B1XA82 whole entry): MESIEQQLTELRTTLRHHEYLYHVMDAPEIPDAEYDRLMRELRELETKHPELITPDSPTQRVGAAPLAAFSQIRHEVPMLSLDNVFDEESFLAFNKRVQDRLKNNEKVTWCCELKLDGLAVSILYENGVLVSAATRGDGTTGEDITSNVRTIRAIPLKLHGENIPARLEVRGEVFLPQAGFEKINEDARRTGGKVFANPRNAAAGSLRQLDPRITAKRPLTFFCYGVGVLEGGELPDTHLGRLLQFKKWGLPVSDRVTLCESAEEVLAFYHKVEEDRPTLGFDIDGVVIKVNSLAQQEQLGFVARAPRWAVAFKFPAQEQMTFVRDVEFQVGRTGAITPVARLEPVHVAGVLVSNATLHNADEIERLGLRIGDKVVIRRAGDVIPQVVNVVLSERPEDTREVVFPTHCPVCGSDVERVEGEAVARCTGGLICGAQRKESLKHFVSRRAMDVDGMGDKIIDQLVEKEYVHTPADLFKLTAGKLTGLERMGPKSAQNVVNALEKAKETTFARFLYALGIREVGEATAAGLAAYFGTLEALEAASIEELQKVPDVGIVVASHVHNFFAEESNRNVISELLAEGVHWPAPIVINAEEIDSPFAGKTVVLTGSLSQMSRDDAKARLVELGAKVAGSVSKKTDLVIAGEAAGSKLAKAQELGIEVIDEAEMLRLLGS

SMILES	relative enzymatic activity [1]	relative enzymatic activity [2]	relative enzymatic activity [3]	relative enzymatic activity [4]	relative enzymatic activity [5]	relative enzymatic activity [6]	relative enzymatic activity [7]	relative enzymatic activity [8]	relative enzymatic activity [9]	relative enzymatic activity [10]	relative enzymatic activity [11]	relative enzymatic activity [12]
O=C1NCCN1c1ncc([N+](=O)[O-])s1	0.684 ± 0.55	0.564 ± 0.22	0.852 ± 0.12	1.16 ± 0.25	0.839 ± 0.018	0.982 ± 0.011	0.863 ± 0.052	0.658 ± 0.11	1.008 ± 0.01	0.628 ± 0.47	0.389 ± 0.55	0.792 ± 0.11
O=c1[nH]c(=O)n([C@H]2C[C@H](O)[C@@H](CO)O2)cc1F	0.574 ± 0.53	0.629 ± 0.23	0.789 ± 0.18	1.15 ± 0.27	0.8368 ± 0.0026	0.979 ± 0.066	0.927 ± 0.06	0.762 ± 0.13	0.993 ± 0.019	0.584 ± 0.38	0.953 ± 0.23	0.7944 ± 0.0043
CCCCCCCCCCCCCCCC[N+](C)(C)Cc1ccccc1.[Cl-]	0.3954 ± 0.003	0.0157 ± 0.00047	0.183 ± 0.12	0.0334 ± 0.0085	0.27 ± 0.0085	0.115 ± 0.0013	0.0243 ± 0.0088	0.032 ± 0.0013	0.176 ± 0.051	0.0872 ± 0.0094	0.156 ± 0.061	0.133 ± 0.018
CNC1C(OC2C(OC3C(O)C(O)C(NC(=N)N)C(O)C3NC(=N)N)OC(C)C2(O)CO)OC(CO)C(O)C1O.O=S(=O)(O)O (stereo not given)	0.78 ± 0.53	0.565 ± 0.13	1.11 ± 0.19	1.38 ± 0.47	0.716 ± 0.22	0.982 ± 0.09	1.02 ± 0.063	0.635 ± 0.0086	1.1 ± 0.059	0.65 ± 0.44	0.944 ± 0.15	0.953 ± 0.083
CC[C@H]1OC(=O)[C@H](C)[C@@H](O[C@H]2C[C@@](C)(OC)[C@@H](O)[C@H](C)O2)[C@H](C)[C@@H](O[C@@H]2O[C@H](C)C[C@H](N(C)C)[C@H]2O)[C@](C)(OC)C[C@@H](C)C(=O)[C@H](C)[C@@H](O)[C@]1(C)O	0.647 ± 0.56	0.732 ± 0.33	0.901 ± 0.15	1.15 ± 0.22	0.831 ± 0.025	1.03 ± 0.0049	0.97 ± 0.048	0.856 ± 0.12	1.01 ± 0.14	0.58 ± 0.37	0.942 ± 0.24	0.862 ± 0.13
CC(C)[C@@H](CC[C@@H](C)[C@H]1CC[C@H]2[C@@H]3[C@H](O)C[C@H]4C[C@@H](NCCCNCCCCNCCCN)CC[C@]4(C)[C@H]3CC[C@]12C)OS(=O)(=O)O	1.18 ± 0.2	0.0588 ± 0.066	0.674 ± 0.096	0.126 ± 0.02	0.419 ± 0.016	0.813 ± 0.091	0.334 ± 0.028	0.187 ± 0.029	1.05 ± 0.014	0.59 ± 0.41	1.03 ± 0.027	0.146 ± 0.0049
CC1CCc2c(N3CCC(O)CC3)c(F)cc3c(=O)c(C(=O)O)cn1c23 (stereo not given)	0.0257 ± 0.036	0.552 ± 0.1	0.916 ± 0.018	1.19 ± 0.29	0.8373 ± 0.0067	0.9778 ± 0.0021	0.957 ± 0.071	0.8065 ± 0.0039	0.92 ± 0.079	0.566 ± 0.37	1.102 ± 0.0015	0.85 ± 0.059
CC1CN(c2c(F)c(N)c3c(=O)c(C(=O)O)cn(C4CC4)c3c2F)CC(C)N1 (stereo not given)	0.00841 ± 0.012	0.442 ± 0.043	1.49 ± 0.054	1.23 ± 0.24	0.715 ± 0.21	0.913 ± 0.04	0.883 ± 0.029	0.603 ± 0.083	0.989 ± 0.12	0.597 ± 0.4	0.543 ± 0.76	0.92 ± 0.0099
NC[C@H]1O[C@H](O[C@H]2[C@H](O)[C@@H](O[C@H]3O[C@H](CO)[C@@H](O)[C@H](N)[C@H]3O)[C@H](N)C[C@@H]2N)[C@H](N)[C@@H](O)[C@@H]1O	0.315 ± 0.23	0.151 ± 0.041	0.868 ± 0.093	0.916 ± 0.35	0.46 ± 0.095	0.992 ± 0.076	0.3862 ± 0.0032	0.686 ± 0.15	0.9682 ± 0.0015	0.605 ± 0.41	0.975 ± 0.24	0.781 ± 0.22
Nc1c2ccccc2nc2ccccc12	0.766 ± 0.37	0.595 ± 0.097	0.519 ± 0.092	1.01 ± 0.28	0.573 ± 0.14	0.933 ± 0.059	0.3108 ± 0.001	0.74 ± 0.14	0.998 ± 0.044	0.589 ± 0.38	0.94 ± 0.25	0.505 ± 0.016
CON=C(C(=O)N[C@@H]1C(=O)N2C(C(=O)OCOC(=O)C(C)(C)C)=C(C=Cc3scnc3C)CS[C@H]12)c1csc(N)n1	0.622 ± 0.19	0.322 ± 0.0034	0.899 ± 0.1	0.496 ± 0.7	0.83003 ± 0.00016	0.838 ± 0.01	0.842 ± 0.11	0.335 ± 0.12	0.769 ± 0.15	0.147 ± 0.21	0.855 ± 0.25	0.945 ± 0.2
CO/N=C(\C(=O)N[C@@H]1C(=O)N2C(C(=O)O)=C(C[n+]3ccn4ncccc43)CS[C@H]12)c1nsc(N)n1	0.675 ± 0.49	0.625 ± 0.3	0.891 ± 0.17	1.14 ± 0.26	0.77 ± 0.018	0.999 ± 0.0029	0.949 ± 0.069	0.305 ± 0.13	0.964 ± 0.082	0.591 ± 0.38	0.909 ± 0.24	0.8278 ± 0.0046
CC(C)(C)CC(C)(C)c1ccc(OCCOCC[N+](C)(C)Cc2ccccc2)cc1.[Cl-]	0.0482 ± 0.068	0.0168 ± 0.00082	0.917 ± 0.17	0.4 ± 0.06	0.709 ± 0.21	0.121 ± 0.031	0.439 ± 0.06	0.0623 ± 0.0083	0.398 ± 0.28	0.114 ± 0.033	0.193 ± 0.035	0.838 ± 0.16
COc1ccc(Cc2cnc(N)nc2N)cc1OC	0.752 ± 0.41	0.508 ± 0.059	1.55 ± 0.21	1.21 ± 0.22	0.74 ± 0.24	1.019 ± 0.0077	0.993 ± 0.039	0.74 ± 0.026	1.1 ± 0.079	0.583 ± 0.39	0.946 ± 0.2	0.9567 ± 0.0054
CCCCCCCCCCCCCCCC[N+](C)(C)C	0.633 ± 0.67	0.0316 ± 0.02	0.457 ± 0.13	0.0628 ± 0.012	0.384 ± 0.054	0.198 ± 0.0053	0.644 ± 0.077	0.0456 ± 0.013	–	0.173 ± 0.085	0.106 ± 0.034	0.223 ± 0.0051
CC1c2cccc(O)c2C(=O)C2=C(O)C3(O)C(=O)C(C(N)=O)=C(O)C(N(C)C)C3C(O)C21.Cl (stereo not given)	0.996 ± 0.098	0.728 ± 0.41	1.05 ± 0.12	1.34 ± 0.32	0.734 ± 0.2	0.971 ± 0.048	1.12 ± 0.046	0.431 ± 0.093	–	0.572 ± 0.37	0.943 ± 0.17	0.9639 ± 0.0043
